About 360 (15%) of roughly 2,400 compounds were called active. Not shown: some 5% with an inconclusive outcome.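 How the source made its calls: active means falling-signal curve with half-maximal concentration at or below ten times the top tested dose; inconclusive means flat fit at 30 to 70% inhibition, or poor fit; inactive means signal rise, flat within 30%, or potency beyond limit.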 Only a sample is shown. Measured potencies and affinities stand elsewhere.
test: Tet-On RFP internal-standard readout, HSF1 screen, dose response, cell-based, NIH3T3 R4, HSE-GFP and Tet-On RFP, cherry-pick, set 3 (AID 493085); conditions: NIH3T3 R4 HSE-GFP/Tet-RFP reporter, fluorescence, 48 h; series mostly up to 19.5 µM; activity change, negative = inhibition: at the top concentration;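 further: cells heat shocked 2 h at 42 °C with doxycycline to induce reporters; 0% = neutral control wells and -100% = didemnin B control at 400 nM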

Activity change, negative = inhibition, inactive:
COc1cc2cc(CN(C(=O)NC3CCCCC3)C3CCCC3)c(=O)[nH]c2cc1OC -6.25%, COc1ccc(/C=N/NC(=O)CN(C)S(=O)(=O)c2ccc(NC(C)=O)cc2)cc1 0.548%, CCOC(=O)c1c(C)n(C)c2ccc(OC)c(NC(=O)CN3CCSCC3)c12 9.61%, COc1ccc(C(=O)C2CCCN(Cc3ccc(NC(C)=O)cc3)C2)cc1OC (configuration not stated) -0.992%, Nc1nc(Cl)nc2c1ncn2C1CC(O)C(CO)O1 (configuration not stated) -2.61%, Cc1oc(-c2cc3c(cc2Cl)OCO3)nc1CN1CCCC1c1ccc(F)cc1 (configuration not stated) 1.85%, Cc1c(Cl)cccc1NC(=O)CS(=O)(=O)c1ccccc1 11.7%, CC(C)n1cc(/C=N/Nc2ccc(C(=O)O)cc2)c2ccccc21 -12%, CCOC(=O)N1CCN(C(=O)C2CCN(Cc3ccc(OC)cc3OC)CC2)CC1 3%, COc1cccc(-c2cccc(NC(=O)C3CCN(Cc4ccon4)CC3)c2)c1 -3.89%, Cc1ccnc(NS(=O)(=O)c2ccc(NC(=O)COc3ccccc3)cc2)n1 5.48%, Cc1nc(C(=O)NNC(=O)c2cccc(Cl)c2)c(C(F)(F)F)o1 5.05%, O=C(Cc1ccccc1)Nc1nc2ccccc2s1 0.496%, N/C(CC(=O)Nc1ccc(F)cc1)=N\O -0.505%, O=C(COc1ccccc1C(=O)O)Nc1ccc(SC(F)F)cc1 -6.52%, Cc1ccccc1C(=O)Nc1nnc(CC(=O)N/N=C/c2ccco2)s1 25.1%, Cc1cc(C)nc(NC(=O)COc2cc(Cl)cc(Cl)c2)n1 -6.63%, COc1cccc(CC(=O)N[C@@H](CCSC)c2nc3ccccc3[nH]2)c1 -6.15%, CCOc1ccc(N=C(NN)c2ccc3ccccc3n2)cc1 -3.17%, Cc1ccc(S(=O)(=O)c2ccc(Oc3ccccc3)cc2)cc1 -13.6%, O=[N+]([O-])c1ccccc1Nc1cccnc1 -3.4%, O=C(NCc1ccccc1)C1CCCN(S(=O)(=O)c2cccc3nsnc23)C1 (configuration not stated) -0.54%, Cc1nc2sc3c(NCc4ccco4)ncnc3c2c2c1COC(C)(C)C2 -16.8%, Nc1nc(NCc2ccco2)nc(NC2CCCCC2)c1[N+](=O)[O-] -2.76%, CC(C)CCc1c(O)nc(SCC(=O)N2CCCCCC2)[nH]c1=O 0.398%, O=C(O)COc1ccc(/C=N/NC(=O)c2ccccc2Br)cc1 -6.35%, CCCc1cc(=O)oc2cc(C)cc(OCC(=O)NCCCn3ccnc3)c12 -7.06%, O=C(CC(Nc1ccccc1Cl)C(=O)OCC(=O)c1cccs1)c1ccccc1 (configuration not stated) 20.8%, COc1ccc2oc(=O)c(N3C(=O)c4ccccc4C3=O)cc2c1 -15.4%, COc1cc(C2NC(=O)NC(C)=C2C(=O)OCC2CCCO2)ccc1O (configuration not stated) 1.41%, CC1(C)CC(NCc2ccc3c(c2)OCO3)CCO1 (configuration not stated) 3.89%, CCC1CCCCN1C(=O)c1cc2c(=O)n3cccc(C)c3nc2s1 (configuration not stated) -4.77%, CN(C)c1ccc(C2Nc3ccccc3C(=O)N2CCCN2CCOCC2)cc1 (configuration not stated) -11.3%, NC(=O)C1CCN(CC(=O)Nc2nc(-c3ccccc3)cs2)CC1 1.54%, O=C(c1c(F)cccc1F)N1CCN(c2ccccc2F)CC1 -12.1%, Cc1cc(C(=O)NC2CCCN(Cc3ccc(Cl)cc3)C2)n(C)n1 (configuration not stated) 7.47%, O=Cc1ccc(OC(=O)Cc2ccc(F)cc2)cc1 -3.08%, CC(=NCCc1ccccc1)C1=C(O)CSC1=O -2.37%, COc1ccc(CNC(=O)C(=O)c2cn(CC(=O)N3CCOCC3)c3ccccc23)cc1 -4.86%, CC(=O)Nc1ccc(NC(=O)CSc2cn(CC(=O)N3CCOCC3)c3ccccc23)cc1 3.01%, Cc1ccc(N2C(=O)c3ccccc3C2Nc2ccccc2F)nc1 (configuration not stated) -6.19%, N#Cc1c(NC(=O)CSc2ncccn2)oc(-c2ccccc2)c1-c1ccccc1 8.77%, Cc1ccc([N+](=O)[O-])cc1NC(=O)CSc1n[nH]c(-c2cccnc2)n1 -1.6%, CC(C)(C)OC(=O)C1C(=O)CC(C)(O)C(C(=O)OC(C)(C)C)C1c1cccnc1 (configuration not stated) -6.17%, CCC(=O)N1CCc2cc(S(=O)(=O)NCCC(=O)Nc3ccccc3C)ccc21 -3.98%, Cc1onc(-c2ccccc2)c1C(=O)Nc1sc2c(c1C(N)=O)CCC2 -7.58%, C/C(CC(=O)Nc1ccc(N(C)C)cc1)=N\NC(=O)Cc1csc(N)n1 -0.381%, OC(COc1c(F)cc(Br)cc1F)CN1CCN(c2ccc(F)cc2)CC1 (configuration not stated) 4.39%, COc1cccc(NC(=S)N(CCC(C)C)C2CCN(C(C)=O)CC2)c1 7.46%, CCn1c(=O)c(C(=O)Nc2ccccc2F)c(O)c2ccccc21 22.5%, O=C1CCC(=O)N1CNc1ccccn1 -21.2%, Cn1c(C(=O)NN)cc2cc(OCc3ccccc3)ccc21 -7.37%, COc1ccc(N2CC(C(=O)Nc3nnc(C4CCCCC4)s3)CC2=O)cc1 (configuration not stated) -9.73%, COc1ccc2nc(NC(=O)CN3CCOCC3)sc2c1 -2.22%, O=C(c1ccc(F)cc1)N1CCCC(N2CCN(Cc3ccc4c(c3)OCO4)CC2)C1 (configuration not stated) -4.52%, COc1nc(-c2ccccc2)c2cc(Br)ccc2n1 -15.5%, COc1ccc(OC(C)C(=O)N2CCC(C)CC2)cc1 (configuration not stated) -3.93%, CCOC(=O)c1ccc(NC(=S)Nc2ccccc2N)cc1 -7.45%, CCOC(=O)c1ccc(NC(=O)Oc2ccccc2)cc1 -4.21%, COc1ccc(-n2c(-c3ccc(F)cc3)cnc2SCC(=O)NCc2ccco2)cc1 -3.84%, Cc1cc2cc(CCNC(=O)C(=O)c3c[nH]c4ccccc34)c(=O)[nH]c2cc1C -3.78%, CC(c1ccccc1)N1CCN(C(=O)CCl)CC1 (configuration not stated) 2.46%, O=C(Nc1ccc(Cl)cn1)c1ccc2c(Cl)c3c(nc2c1)CCC3 23%, CC(=O)COc1ccccc1OC(=O)c1ccco1 3.47%, O=C(CSc1ccccc1)Nc1cccc(NC(=O)c2ccco2)c1 -6.38%, N/C(=N\c1nc2ccccc2o1)NC(=O)c1ccc(Cl)cc1 4.58%, Cc1nnc(N2C(=O)c3cccc4cccc(c34)C2=O)s1 -1.34%, COc1cccc(NC(=O)N2CCCC2C(=O)NC(C)C)c1 (configuration not stated) 8.18%, CCOC(=O)c1cnn(-c2ccccc2)c1-n1cccc1 -4.52%, COc1nn(-c2ccccc2)c(=O)c(Cl)c1Cl -66.5%, O=C(C1CCC(CNS(=O)(=O)c2cccc3cccnc23)CC1)N1CCCC1 (configuration not stated) 18.4%, COc1c([N+](=O)[O-])c(=O)oc2ccccc12 -1.15%, CCC(=O)Nc1c(-c2ccc(Cl)cc2)c(=O)c2ccccc2n1C 2.21%, CCOc1c(C)cc(S(=O)(=O)NCc2cccnc2)c(C)c1C -2.75%, Cc1ccc(C(=O)Nc2ccc(C(=O)O)cc2NC(=O)c2ccc(C)cc2)cc1 -8.11%, CCOc1ccc(OCc2cccc(C(=O)O)c2)cc1 -1.67%, COc1ccc(C(=O)Nc2ccc(OCc3ccccc3)cc2)cc1[N+](=O)[O-] 20.1%, CCCCN(C)C(=O)CCC(=O)Nc1ccc2nc(N3CCN(C)CC3)cc(C)c2c1 0.044%, CC(C)CC(NC(=O)C1CCCN1C(=O)[C@@H](C)NC(=O)OCc1ccccc1)C(=O)NCC(N)=O (some centres not stated) -0.054%, CC(=O)c1ccc(NC(=O)C(C)n2nc(-c3ccccc3)c3cc(Cl)ccc32)cc1 (configuration not stated) -1.25%, CC1Cc2ccccc2N1C(=O)C12CCC(C)(C(=O)C1)C2(C)C (configuration not stated) -7.93%, O=S(=O)(/N=C(/c1ccccc1Cl)N1CCOCC1)c1ccccc1 -5.16%, O=C(c1cc(Cl)ccc1Cl)N1CCOCC1 -1.28%, COc1cc(SC)ccc1C(=O)NCC1CCCO1 (configuration not stated) -2.99%, COCC(C)NC(=O)c1ccc2nc(-c3ccccc3)c(-c3ccccc3)nc2c1 (configuration not stated) 2.21%, CCn1cc(S(=O)(=O)Nc2ccc3c(c2)OCCO3)cn1 36.6%, Cc1nc(SCC(=O)NCC2CCCO2)[nH]c(=O)c1C (configuration not stated) 0.854%, O=C(Cc1ccccc1F)Nc1ccc(S(=O)(=O)N2CCCCC2)cc1 -1.75%, O=C(N1CCCCC1)N1CCN(S(=O)(=O)c2ccccc2)CC1 -7.11%, C=CCNC(=S)Nc1sc2c(c1C#N)CCCC2 -6.78%, CCOc1ccc(NC(=S)N(CCc2ccncc2)C(C)C)cc1 0.037%, Cc1ccc([N+](=O)[O-])c(OCCCN2CCC(Cc3ccccc3)CC2)c1 0.591%, O=C(OCn1ncc(Cl)c(Cl)c1=O)c1ccccc1Cl 19.6%, COc1cc(NC(=O)Cn2ncc(Cl)c(Cl)c2=O)c(C)cc1[N+](=O)[O-] -74.7%, CCCNC(=O)NC1C(NC(=O)NCCC)N(C)C(=O)N1C (configuration not stated) -1.63%, CCc1ccc(NC(=O)C2C3CCC(O3)C2C(=O)O)cc1 (configuration not stated) 5.37%, Cc1ccc(S(=O)(=O)N(C)c2ccccc2C(=O)NC2CCCC2)cc1 -7.71%, S=c1[nH]nc(-c2cnccn2)n1-c1ccccc1 -8.92%, Cc1ccc(NC(=O)COC(=O)Cn2cnc3ccccc32)cc1S(=O)(=O)N(C)C -0.192%, CC(C)c1ccc(/C=N/Nc2ccc(C(=O)O)cc2)cc1 10.4%, N#C/C(=C\Nc1ccc2cn[nH]c2c1)c1nc(-c2ccccc2)cs1 3.6%, O=C(Nc1ccc2[nH]ncc2c1)c1ccccc1Cl -0.069%, O=C(O)c1ccc(N/N=C/c2ccc(OC(=O)c3ccccc3Cl)cc2)cc1 -3.02%, CCOC(=O)c1ccc(Cl)c(NC(=O)c2cccnc2)c1 -3.1%, CCc1ccc(NC(=O)CSc2ccc(-c3cccnc3)nn2)cc1 4.37%, O=C(NC(=S)Nc1ccc2oc(=O)ccc2c1)c1cc2ccccc2o1 15.4%, Cc1ccc(NC(=O)c2cc(NC(=O)c3ccco3)ccc2N2CCOCC2)cc1 -3%, O=c1c2c3c(sc2nc(NCCOCCO)n1Cc1ccco1)CCCCC3 10.9%, COc1ccc(NC(=O)c2cc3cc(OC)ccc3oc2=N)cc1 -4.04%, COc1cccc(/C=C/C(=O)NCc2ccc3c(c2)OCO3)c1 -6.73%, CCOC(=O)/C(C#N)=C/c1cc(C)n(-c2ccccc2)c1C -2.19%, Cc1cccc(NC(=O)c2sc(-c3ccccc3)nc2-c2ccc([N+](=O)[O-])cc2)c1 -7.95%

Reference: PubChem BioAssay AID493085 (Broad Institute, 2011)
